# Results published in PubChem BioAssay (NCI).
# About 83,000 compounds went through this panel and 20% of them were active in at least one assay; those are over-represented in the sample as a whole.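 Activity criterion: percent growth below 10, measured after cells in 96-well plates were exposed to a single compound concentration for 48 hours.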 Calls of active or inactive are those of the source.
# System: MDA-MB-468 breast
# Test: NCI-60 one-dose screen, 48 h (100 = growth as untreated, 0 = no growth, -100 = all killed)
# Settings: 10 µM unless noted
row,Compound,growth
1,COc1ccc(OC)c(/C=C2\Oc3cc(OCCCN4CCCC4)ccc3C2=O)c1,77.7% (inactive)
2,Cc1ccc(/C=C/c2nn3c(-c4ccco4)nnc3s2)cc1,116% (inactive)
3,c1ccc(CN=C(NCc2ccccc2)NCc2ccccc2)cc1,-14.8% (active)
4,CCOC(=O)c1ccc2nc(-c3c(C)nn(-c4ccccc4)c3N3CCOCC3)[nH]c2c1,105% (inactive)
5,c1cncc(CNc2ccccc2-c2nnc(Nc3ccc4c(c3)OCO4)o2)c1,-1.51% (active)
6,Oc1ccc(Cl)cc1Cc1cc(Cl)ccc1O,19.2% (inactive)
7,COC1C(O)CC(OC2CC(OC3CC(O[C@@H]4C(=O)c5c(cc6cc(OC7CC(OC8CC(O)C(O)C(C)O8)C(O)C(C)O7)c(C)c(O)c6c5O)CC4[C@H](OC)[C@@H](O)C(C)=O)OC(C)C3O)OC(C)C2O)OC1C (stereo not given in full),-40.1% (active)
8,FC(F)(F)c1cccc(Nc2ccccc2)c1,92.7% (inactive)
9,O=c1[nH]c2c(ccc3cnccc32)c2c1CCC2,-60.5% (active)
10,CC(C)(C)Nc1nc2c(OCCc3ccccc3)cccn2c1-c1cccc(F)c1,-30.8% (active)
11,Nc1ccc2c(c1)C(=O)NC2=O,75.4% (inactive)
12,Cc1cc(C)c(C(=O)OC(C)CNC2CCCCC2)c(C)c1 (stereo not given),103% (inactive)
13,COc1ccc(-c2nc3ncccn3c2-c2nc3ccc(Br)cc3[nH]2)cc1,75.6% (inactive)
14,O=C1Nc2ccccc2/C1=C\c1c(-c2ccc(F)cc2)nc2ccccn12,40.8% (inactive)
15,O=C(Nc1ncc(Cc2ccccc2Cl)s1)c1cccs1,33.6% (inactive)
16,Nc1cccc(S(=O)(=O)c2cccc(N)c2)c1,119% (inactive)
17,COc1ccc(C2CC(c3ccc(Nc4nc(Nc5ccc(F)cc5)nc(Nc5ccc(Cl)cc5)n4)cc3)=NN2C(C)=O)cc1 (stereo not given),104% (inactive)
18,CCN1CCN(CCC(=O)Nc2cccc(-n3cc(-c4ccncc4)c(-c4ccc(Cl)c(OC)c4)n3)c2)CC1,-2.3% (active)
19,Clc1ccc2c(c1)NC1(CCSc3ccccc31)n1nccc1-2 (stereo not given),106% (inactive)
20,O=C1/C(=C\c2cccc(OCCCCCOc3ccc(Cl)cc3)c2)N=C2SCCCN12,9.3% (active)

row,Compound,growth
1,Cn1ccc(=Nc2ccc(NC(=O)c3ccc(N=c4ccn(C)c5ccc([N+](=O)[O-])cc45)cc3)cc2)cc1,-2.24% (active)
2,CN1CCN(c2ccc(Nc3ncc(Cl)c(NC[C@@H]4CCCO4)n3)cc2)CC1,30.7% (inactive)
3,Brc1cccc(-c2cc(-c3ccc4c(c3)OCCO4)[nH]n2)c1,2.79% [25 µM] (active)
4,COc1cnc2c(c1)C(=O)c1c-2n(CCCn2ccnc2)c(=O)c2cc(F)ccc12,-35.7% (active)
5,O=C(O)c1ccc(-n2cc(/C=N/Nc3ccc(Cl)cc3Cl)c(-c3ccccc3)n2)cc1,79.7% (inactive)
6,CCc1nc(C)cn1C(=O)OCc1nc2nc(Cl)nc(N3CCOCC3)c2[nH]1,-54.6% (active)
7,Cc1ccc(-c2cc(-c3cccnc3)[nH]c(=O)c2C#N)cc1,106% (inactive)
8,Cc1ccc(S(=O)(=O)N(CCc2ccc(Cl)cc2)S(=O)(=O)c2ccc(C)cc2)cc1,73.8% (inactive)
9,COc1cc2cc3c(=O)n4c(cc5cc(OC)ncc54)c(=O)n3c2cn1,102% (inactive)
10,O=C1NC(=O)C(c2coc3cc(Br)ccc23)=C1c1c[nH]c2ccccc12,3.29% (active)
11,CC1=C(Cl)C(=O)c2cc(C)ccc2C1=O,95.2% (inactive)
12,C#CCNC(=O)[C@]1(C)CC[C@]2(C)CC[C@@H]3C(=CC[C@H]4[C@@]3(C)CC[C@H]3C(C)(C)C(=O)CC[C@]43C)[C@@H]2C1,104% (inactive)
13,COc1ccc(Nc2ncnc3ccc(-c4cncc(NS(C)(=O)=O)c4)cc23)cc1Cl,-10.1% (active)
14,Cc1nc([P+](c2ccccc2)(c2ccccc2)c2ccccc2)c(Sc2sc(-c3ccccc3)nc2[P+](c2ccccc2)(c2ccccc2)c2ccccc2)o1,-31.6% (active)
15,CCCCn1c(-c2ccc(-c3nc(-c4ccc(Cl)cc4)no3)cc2)nc(-c2ccccc2)c1-c1ccccc1,106% (inactive)
16,O=S(=O)(O)c1cc(O)c2c(N=Nc3ccc(Nc4ccccc4)c4c(S(=O)(=O)O)cccc34)cc(S(=O)(=O)O)cc2c1,103% (inactive)
17,Cc1ccc2sc3c(NCCCNCCO)nc4ccccc4c3c(=O)c2c1,42.5% (inactive)
18,CN1CCN(c2nc(NCCCCNc3ccnc4cc(Cl)ccc34)c3ccccc3n2)CC1,62.4% (inactive)
19,NC(N)=NC1CCCCC1,88.8% (inactive)
20,S=C1NCc2cncnc2N1,99.7% (inactive)
